Most compounds without a hit are left out; they make up all but 5.7% or so of the library.
MPTP inh – mitochondrial permeability transition pore inhibitors, primary screen, biochemical, isolated mouse mitochondria, absorbance; inhibition, % at 10 µM; hit rate 1.4% among 360,000; Ca2+ swelling absorbance, 30 min;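 active = inhibition of 50% or more, scaled per plate between neutral and stimulator controls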;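 note: 0% = DMSO wells given calcium and 100% = 1 mM EGTA wells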
rCAG RNA binder – binders of r(CAG) RNA repeats, primary screen, biochemical, fluorescence; r(CAG) RNA repeat, TO-PRO-1 dye displacement fluorescence; inhibition, % at 3 µM; hit rate 1.3% among 370,000; AID 651821, 2012;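 active = inhibition above the plate cutoff, the mean of all test compounds on that plate plus 3 SD, cut at about 35% in these data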;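 note: 0% = DMSO alone and 100% = 100 µM mitoxantrone as full dye displacement; higher means more dye released from RNA so lower well fluorescence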
Myeloid diff MLP – induction of myeloid progenitor differentiation, primary screen, cell-based, flow cytometry, MLPCN library. AID 624256, 2012. ER-HoxA9 myeloid progenitors, lysozyme-GFP differentiation. calls only at 10 µM. hit rate 1% among 360,000;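 active = normalized GFP-positive differentiation at or above the plate's own cutoff, the solvent-only control mean plus 3 SD; inconclusive = no clear call, values can overlap the other calls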;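 note: cells exposed to compound for four days before flow analysis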
NR3A LBD binder – binders of NR3A ligand-binding domain, primary screen, biophysical, differential scanning fluorimetry, uHTS; Glutamate receptor ionotropic, NMDA 3A (GRIN3A) ligand-binding domain; NR3A LBD differential scanning fluorimetry, Tm shift; 0% = protein alone, 100% = glycine-bound protein; Tm shift relative to glycine control, % at 25 µM; hit rate 2.5% among 340,000; AID 1259313, 2017;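 active = melting temperature shift of at least 10% of the positive control shift, at one fixed dose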
FAS TE block – FAS thioesterase domain inhibitors, primary screen, biochemical, fluorescence intensity, uHTS | hit rate 0.67% among 360,000 | inhibition, % at 15 µM | AID 602261, 2012 | Fatty acid synthase (Homo sapiens), P49327 | recombinant FAS-TE, OMFH fluorogenic substrate, fluorescence endpoint;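 active = compounds whose normalised, plate-corrected inhibition of enzyme fluorescence in the single-dose primary screen is 50% or more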;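 note: 0% = DMSO with enzyme and 100% = substrate without enzyme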
rCAG binder conf – small molecules binding CAG repeat RNA – biochemical, fluorescence, confirmation | hit rate 70% among 4,300 | r(CAG) RNA repeat, TO-PRO-1 dye displacement fluorescence | inhibition, % at 3 µM | shares compounds with rCAG RNA binder;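 active = inhibition above a per-plate cutoff, the mean inhibition of sample wells plus 3 SD, cut at about 35% in these data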;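 note: loss of TO-PRO-1 fluorescence as compound displaces dye from 1x1 AA loop RNA; 0% = DMSO only wells and 100% = 100 µM mitoxantrone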
dCAG dye counter – displacement of TO-PRO-1 from CAG DNA duplex, counter-screen for rCAG RNA repeat binder project, biochemical, fluorescence, TO-PRO-1 dye, d(CAG) DNA oligo | d(CAG) DNA oligo TO-PRO-1 dye displacement | shares compounds with rCAG RNA binder | inhibition, % at 3 µM | hit rate 94% among 4,300;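 active = inhibition above its plate's cutoff, the mean test-well inhibition plus 3 SD, cut at about 4.8% in these data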;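 note: 0% = DNA dye mix with DMSO and 100% = 100 µM mitoxantrone; hits displace the dye from DNA and so lower well fluorescence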
dCAG dye DR – inhibitors of DNA CAG/GTC TO-PRO-1 complex, dose response, counter-screen for rCAG RNA repeat binder project, biochemical, fluorescence, TO-PRO-1 dye; hit rate 20% among 250; DNA CAG/GTC duplex TO-PRO-1 dye displacement fluorescence; IC50, µM; AID 686960, 2013; shares compounds with rCAG RNA binder; in the data active = IC50 below about 10 µM
* marks the source's active call; other numbers are inactive results; i = inactive; u = inconclusive; x = not tested or not shown.

SMILES	MPTP inh	rCAG RNA binder	Myeloid diff MLP	NR3A LBD binder	FAS TE block	rCAG binder conf	dCAG dye counter	others
CC12CCC(C/C1=N\N=C1\NC(=O)/C(=C\c3cccc(Br)c3)S1)C2(C)C (configuration not stated)	28	50*	i	8	21	60*	28*
Nc1nn2c(-c3ccccc3)cc(=O)[nH]c2c1N=Nc1ccc(Br)cc1	2	35*	i	25*	37	80*	40*
Cc1ccc(C(=O)Nc2ccc(N3CCOCC3)nc2N2CCOCC2)cc1	0	3	i	1	-4	x	x
Cc1cc(NS(=O)(=O)c2ccc(NC(=O)COc3ccc(Br)cc3)cc2)nc(C)n1	-1	36*	i	1	-1	35*	10*
Cc1cc(NC(=O)c2cccnc2)ccc1NC(=O)c1cc2ccccc2o1	0	-3	i	4	1	x	x
CCCC[C@@H]1C=C(C(=O)O)[C@H](c2ccc(Br)cc2)N1S(=O)(=O)c1ccc(C)cc1	2	53*	i	-2	7	54*	19*
O=C(CN1C(=O)/C(=C2/SC(=S)N(CCS(=O)(=O)O)C2=O)c2ccccc21)Nc1cccc(Br)c1	0	73*	i	4	-1	80*	49*
N=C1/C(=C\c2ccc(OC(=O)c3ccco3)cc2)C(=O)N=C2SC(N3CCCCC3)=NN12	0	40*	i	-1	-4	33	11*
COc1ccc(CC(N)c2csc(NC(=O)Nc3cccc(C(F)(F)F)c3)n2)cc1 (configuration not stated)	2	47*	i	x	-23	26	7.1*
COc1cc2ccccc2cc1C(=O)NC(=S)Nc1cccc(C(=O)O)c1	0	39*	i	1	-28	69*	34*
CCN(Cc1ccncc1)C(=O)c1cc(COc2ccc(F)cc2Cl)on1	1	-8	i	-1	-1	x	x
Nc1[nH]c(C(=O)c2ccccc2)c(-c2ccc3ccccc3c2)c1C(=O)NCc1ccc(F)cc1	x	10	x	x	x	x	x
O=C(COC(=O)c1cc([N+](=O)[O-])ccc1NCCO)c1ccc(Cl)cc1	1	4	i	-6	46	x	x
COC(=O)c1sc(-c2ccc(C(C)(C)C)cc2)cc1NC(=O)c1ccccc1C(=O)O	6	70*	i	-437	-15	83*	46*
O=S(=O)(c1ccccc1)c1nc(NCc2ccccc2)sc1Cl	9	1	i	-19	18	x	x
CC1(C)CC(C(CC(=O)N2CCCC2)Cc2ccccc2)CCO1 (configuration not stated)	0	42*	i	-3	-2	1	0
CC(C)=C1C(=O)NN(c2ccc(C)c(Cl)c2)C1=O	-6	94*	i	-4	-6	23	8.1*
O=C(CCN1C(=O)/C(=C/C=C/c2ccccc2)SC1=S)Nc1nccs1	2	4	i	0	-2	x	x
COc1ccc(N2C[C@@]3(O)CC[C@@H](O)[C@@H](OC)[C@@H]3[C@@](C)(O)[C@@H]2CC=C(C)C)cc1	x	-1	x	x	x	x	x
CC(C)N(c1cc(=O)nc2ccccn12)C(C)C	x	4	x	x	x	x	x
S=C(NCC1CCCO1)Nc1cc(Cl)c(Cl)cc1Cl (configuration not stated)	2	0	i	-4	18	x	x
Cc1nc(NS(=O)(=O)c2ccccc2)sc1NC(=O)Nc1ccc(Cl)cc1	0	49*	i	8	4	38*	15*

Screens (PubChem BioAssay)
